Experiments:
[1] = molecular target: Protein kinase C gamma type (Homo sapiens) (UniProt P05129); settings: at 1 µM;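 note: each value is an averaged percent inhibition of the enzyme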
[2] = molecular target: T1, Protein kinase C iota type (Homo sapiens) (UniProt P41743); settings: at 0.1 µM
T1 sequence (whole entry): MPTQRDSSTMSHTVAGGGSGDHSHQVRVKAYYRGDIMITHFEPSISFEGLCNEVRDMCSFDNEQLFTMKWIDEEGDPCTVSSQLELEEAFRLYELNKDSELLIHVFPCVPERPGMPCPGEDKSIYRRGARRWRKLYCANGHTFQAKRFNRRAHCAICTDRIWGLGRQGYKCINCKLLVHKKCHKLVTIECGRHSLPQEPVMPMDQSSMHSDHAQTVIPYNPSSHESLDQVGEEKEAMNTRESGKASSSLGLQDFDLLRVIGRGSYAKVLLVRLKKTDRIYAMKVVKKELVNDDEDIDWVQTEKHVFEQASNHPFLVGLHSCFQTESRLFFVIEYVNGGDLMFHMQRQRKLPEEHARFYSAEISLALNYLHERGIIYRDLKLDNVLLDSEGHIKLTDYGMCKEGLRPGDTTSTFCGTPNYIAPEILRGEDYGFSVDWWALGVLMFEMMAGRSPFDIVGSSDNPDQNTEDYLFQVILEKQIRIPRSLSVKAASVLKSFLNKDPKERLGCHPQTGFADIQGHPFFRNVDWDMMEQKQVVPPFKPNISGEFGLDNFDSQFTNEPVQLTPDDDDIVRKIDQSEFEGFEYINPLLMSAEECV

[3] = molecular target: T1, Protein kinase C iota type (Homo sapiens); settings: at 1 µM
[4] = molecular target: Protein kinase C theta type (Homo sapiens) (UniProt Q04759); settings: at 0.1 µM
[5] = molecular target: Protein kinase C theta type (Homo sapiens) (UniProt Q04759); settings: at 1 µM
[6] = molecular target: Protein kinase C beta type (Homo sapiens) (UniProt P05771); settings: at 0.1 µM
[7] = molecular target: Protein kinase C beta type (Homo sapiens) (UniProt P05771); settings: at 1 µM
[8] = molecular target: T2, Serine/threonine-protein kinase D1 (Homo sapiens) (UniProt Q15139); settings: at 0.1 µM
T2 sequence (whole entry): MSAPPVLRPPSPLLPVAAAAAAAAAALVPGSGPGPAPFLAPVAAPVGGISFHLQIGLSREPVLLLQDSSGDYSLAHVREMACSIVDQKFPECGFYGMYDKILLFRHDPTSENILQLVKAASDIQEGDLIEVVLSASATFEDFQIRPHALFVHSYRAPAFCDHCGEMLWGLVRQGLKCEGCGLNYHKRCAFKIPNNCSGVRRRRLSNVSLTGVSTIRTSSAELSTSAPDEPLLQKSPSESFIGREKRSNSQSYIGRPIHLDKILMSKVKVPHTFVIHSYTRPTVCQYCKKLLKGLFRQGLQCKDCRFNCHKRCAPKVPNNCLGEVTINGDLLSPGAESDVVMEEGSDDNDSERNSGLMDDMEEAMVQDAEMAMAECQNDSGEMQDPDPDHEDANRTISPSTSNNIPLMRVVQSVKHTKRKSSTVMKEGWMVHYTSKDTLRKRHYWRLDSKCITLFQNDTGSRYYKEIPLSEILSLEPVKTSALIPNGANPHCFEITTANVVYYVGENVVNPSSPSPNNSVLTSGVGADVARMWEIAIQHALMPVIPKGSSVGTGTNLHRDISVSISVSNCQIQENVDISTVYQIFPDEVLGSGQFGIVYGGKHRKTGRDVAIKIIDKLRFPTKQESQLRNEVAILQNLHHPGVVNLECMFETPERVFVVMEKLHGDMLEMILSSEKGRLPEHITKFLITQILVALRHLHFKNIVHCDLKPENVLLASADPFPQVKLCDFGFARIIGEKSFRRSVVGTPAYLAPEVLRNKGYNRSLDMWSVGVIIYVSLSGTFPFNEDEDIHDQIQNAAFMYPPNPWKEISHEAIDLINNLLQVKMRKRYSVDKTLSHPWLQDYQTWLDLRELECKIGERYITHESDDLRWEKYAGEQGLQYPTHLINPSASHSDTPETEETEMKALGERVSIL

[9] = molecular target: T2, Serine/threonine-protein kinase D1 (Homo sapiens); settings: at 1 µM
[10] = molecular target: T3, Serine/threonine-protein kinase D2 (Homo sapiens) (UniProt Q9BZL6); settings: at 0.1 µM
T3 sequence (whole entry): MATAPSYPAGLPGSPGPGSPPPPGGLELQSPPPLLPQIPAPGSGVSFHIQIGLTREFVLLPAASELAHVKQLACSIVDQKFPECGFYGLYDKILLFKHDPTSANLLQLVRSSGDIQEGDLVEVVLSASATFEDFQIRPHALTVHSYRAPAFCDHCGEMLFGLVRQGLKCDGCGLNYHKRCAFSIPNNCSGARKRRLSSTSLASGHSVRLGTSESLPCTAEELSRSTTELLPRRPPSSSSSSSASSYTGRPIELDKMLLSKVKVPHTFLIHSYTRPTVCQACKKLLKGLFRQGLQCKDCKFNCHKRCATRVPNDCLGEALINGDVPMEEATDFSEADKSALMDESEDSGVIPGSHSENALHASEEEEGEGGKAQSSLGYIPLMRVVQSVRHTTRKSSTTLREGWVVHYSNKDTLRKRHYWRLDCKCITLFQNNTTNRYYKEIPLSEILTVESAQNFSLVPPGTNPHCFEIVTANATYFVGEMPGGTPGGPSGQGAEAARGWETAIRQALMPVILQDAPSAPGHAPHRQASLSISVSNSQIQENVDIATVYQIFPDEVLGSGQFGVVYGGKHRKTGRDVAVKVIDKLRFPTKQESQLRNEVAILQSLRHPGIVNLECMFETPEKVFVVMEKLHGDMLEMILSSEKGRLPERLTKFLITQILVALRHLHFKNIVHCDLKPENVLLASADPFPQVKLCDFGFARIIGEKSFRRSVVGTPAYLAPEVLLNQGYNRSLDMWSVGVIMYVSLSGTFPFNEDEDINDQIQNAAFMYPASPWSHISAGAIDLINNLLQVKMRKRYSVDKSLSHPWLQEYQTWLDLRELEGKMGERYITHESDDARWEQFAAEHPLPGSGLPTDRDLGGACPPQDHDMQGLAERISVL

[11] = molecular target: T3, Serine/threonine-protein kinase D2 (Homo sapiens); settings: at 1 µM
[12] = molecular target: T4, Serine/threonine-protein kinase D3 (Homo sapiens) (UniProt O94806); settings: at 0.1 µM
T4 sequence (whole entry): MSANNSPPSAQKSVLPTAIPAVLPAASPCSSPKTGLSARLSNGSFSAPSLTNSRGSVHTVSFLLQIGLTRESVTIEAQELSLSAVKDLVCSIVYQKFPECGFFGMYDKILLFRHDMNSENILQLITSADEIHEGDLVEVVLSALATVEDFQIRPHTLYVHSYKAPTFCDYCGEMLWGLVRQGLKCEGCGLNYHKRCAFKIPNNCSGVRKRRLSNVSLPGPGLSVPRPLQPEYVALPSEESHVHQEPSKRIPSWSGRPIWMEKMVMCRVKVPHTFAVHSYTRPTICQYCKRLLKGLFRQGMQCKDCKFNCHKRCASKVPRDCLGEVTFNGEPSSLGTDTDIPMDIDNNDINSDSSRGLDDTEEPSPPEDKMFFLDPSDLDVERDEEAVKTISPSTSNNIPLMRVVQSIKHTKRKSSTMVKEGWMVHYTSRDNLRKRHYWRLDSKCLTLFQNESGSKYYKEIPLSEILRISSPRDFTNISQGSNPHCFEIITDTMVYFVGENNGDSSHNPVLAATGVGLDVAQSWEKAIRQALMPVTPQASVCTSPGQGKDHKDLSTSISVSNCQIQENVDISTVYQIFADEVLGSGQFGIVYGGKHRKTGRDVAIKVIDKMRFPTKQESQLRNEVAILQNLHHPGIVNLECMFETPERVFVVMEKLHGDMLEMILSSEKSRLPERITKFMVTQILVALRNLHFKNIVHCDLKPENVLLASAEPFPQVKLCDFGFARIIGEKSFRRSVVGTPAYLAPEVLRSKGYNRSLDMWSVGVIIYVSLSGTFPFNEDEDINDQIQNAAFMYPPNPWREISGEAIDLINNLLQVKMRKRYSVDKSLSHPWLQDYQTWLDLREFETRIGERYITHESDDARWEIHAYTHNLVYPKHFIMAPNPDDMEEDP

[13] = molecular target: T4, Serine/threonine-protein kinase D3 (Homo sapiens); settings: at 1 µM
[14] = molecular target: T5, cGMP-dependent protein kinase 1 (Homo sapiens) (UniProt Q13976); settings: at 0.1 µM
T5 sequence (whole entry): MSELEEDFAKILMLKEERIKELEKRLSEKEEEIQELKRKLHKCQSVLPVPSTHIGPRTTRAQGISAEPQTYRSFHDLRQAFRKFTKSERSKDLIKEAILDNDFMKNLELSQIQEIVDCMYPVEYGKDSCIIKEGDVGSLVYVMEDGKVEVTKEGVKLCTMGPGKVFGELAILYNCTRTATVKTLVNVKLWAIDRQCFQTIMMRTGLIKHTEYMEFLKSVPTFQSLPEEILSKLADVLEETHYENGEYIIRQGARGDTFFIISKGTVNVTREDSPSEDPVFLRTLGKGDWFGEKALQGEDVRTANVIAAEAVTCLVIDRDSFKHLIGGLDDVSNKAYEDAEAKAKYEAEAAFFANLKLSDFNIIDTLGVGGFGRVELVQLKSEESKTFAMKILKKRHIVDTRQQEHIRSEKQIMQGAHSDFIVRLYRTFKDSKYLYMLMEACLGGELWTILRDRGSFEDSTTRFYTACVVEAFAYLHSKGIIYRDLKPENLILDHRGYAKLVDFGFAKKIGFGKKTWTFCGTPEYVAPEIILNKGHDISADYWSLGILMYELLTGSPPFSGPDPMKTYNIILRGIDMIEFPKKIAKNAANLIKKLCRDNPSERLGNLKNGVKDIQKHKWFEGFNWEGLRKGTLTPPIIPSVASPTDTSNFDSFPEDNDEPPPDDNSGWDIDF

[15] = molecular target: T5, cGMP-dependent protein kinase 1 (Homo sapiens); settings: at 1 µM
[16] = molecular target: T6, cGMP-dependent protein kinase 2 (Homo sapiens) (UniProt Q13237); settings: at 0.1 µM
T6 sequence (whole entry): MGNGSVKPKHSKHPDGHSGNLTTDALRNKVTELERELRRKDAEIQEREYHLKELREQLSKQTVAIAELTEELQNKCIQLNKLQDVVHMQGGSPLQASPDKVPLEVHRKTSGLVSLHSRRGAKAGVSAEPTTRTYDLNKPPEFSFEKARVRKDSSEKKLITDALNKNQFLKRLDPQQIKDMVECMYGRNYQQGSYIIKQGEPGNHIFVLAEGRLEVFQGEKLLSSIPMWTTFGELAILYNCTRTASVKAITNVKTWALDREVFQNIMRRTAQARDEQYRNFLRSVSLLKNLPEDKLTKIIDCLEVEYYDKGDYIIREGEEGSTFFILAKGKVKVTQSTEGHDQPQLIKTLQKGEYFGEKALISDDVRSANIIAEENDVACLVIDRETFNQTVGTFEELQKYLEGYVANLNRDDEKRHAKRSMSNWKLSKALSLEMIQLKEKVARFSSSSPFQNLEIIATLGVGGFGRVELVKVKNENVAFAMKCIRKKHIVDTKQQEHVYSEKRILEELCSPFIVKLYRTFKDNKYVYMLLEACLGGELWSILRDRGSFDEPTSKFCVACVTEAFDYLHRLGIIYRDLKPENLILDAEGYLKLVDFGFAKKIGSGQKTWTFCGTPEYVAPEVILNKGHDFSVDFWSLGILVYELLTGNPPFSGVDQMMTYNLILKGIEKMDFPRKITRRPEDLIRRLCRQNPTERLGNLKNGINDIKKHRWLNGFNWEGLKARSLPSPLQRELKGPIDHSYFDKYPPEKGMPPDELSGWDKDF

[17] = molecular target: T6, cGMP-dependent protein kinase 2 (Homo sapiens); settings: at 1 µM
[18] = molecular target: T7, cAMP-dependent protein kinase catalytic subunit PRKX (Homo sapiens) (UniProt P51817); settings: at 0.1 µM
T7 sequence (whole entry): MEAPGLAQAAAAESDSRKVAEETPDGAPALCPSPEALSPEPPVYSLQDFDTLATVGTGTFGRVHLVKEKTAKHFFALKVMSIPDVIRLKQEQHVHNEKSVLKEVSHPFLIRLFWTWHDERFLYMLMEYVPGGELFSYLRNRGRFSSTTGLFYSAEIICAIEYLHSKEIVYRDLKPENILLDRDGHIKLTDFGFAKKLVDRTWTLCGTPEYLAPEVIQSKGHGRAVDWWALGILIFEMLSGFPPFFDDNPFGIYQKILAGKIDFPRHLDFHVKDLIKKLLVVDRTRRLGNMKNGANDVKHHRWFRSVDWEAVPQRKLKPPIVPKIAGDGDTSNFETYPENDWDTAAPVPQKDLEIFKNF

[19] = molecular target: T7, cAMP-dependent protein kinase catalytic subunit PRKX (Homo sapiens); settings: at 1 µM
[20] = molecular target: Rho-associated protein kinase 1 (Homo sapiens) (UniProt Q13464); settings: at 0.1 µM;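 note: values are mean percent inhibition of ROCK1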
Chain of Rho-associated protein kinase 1 (Homo sapiens) (Q13464 2-1354 limits assumed): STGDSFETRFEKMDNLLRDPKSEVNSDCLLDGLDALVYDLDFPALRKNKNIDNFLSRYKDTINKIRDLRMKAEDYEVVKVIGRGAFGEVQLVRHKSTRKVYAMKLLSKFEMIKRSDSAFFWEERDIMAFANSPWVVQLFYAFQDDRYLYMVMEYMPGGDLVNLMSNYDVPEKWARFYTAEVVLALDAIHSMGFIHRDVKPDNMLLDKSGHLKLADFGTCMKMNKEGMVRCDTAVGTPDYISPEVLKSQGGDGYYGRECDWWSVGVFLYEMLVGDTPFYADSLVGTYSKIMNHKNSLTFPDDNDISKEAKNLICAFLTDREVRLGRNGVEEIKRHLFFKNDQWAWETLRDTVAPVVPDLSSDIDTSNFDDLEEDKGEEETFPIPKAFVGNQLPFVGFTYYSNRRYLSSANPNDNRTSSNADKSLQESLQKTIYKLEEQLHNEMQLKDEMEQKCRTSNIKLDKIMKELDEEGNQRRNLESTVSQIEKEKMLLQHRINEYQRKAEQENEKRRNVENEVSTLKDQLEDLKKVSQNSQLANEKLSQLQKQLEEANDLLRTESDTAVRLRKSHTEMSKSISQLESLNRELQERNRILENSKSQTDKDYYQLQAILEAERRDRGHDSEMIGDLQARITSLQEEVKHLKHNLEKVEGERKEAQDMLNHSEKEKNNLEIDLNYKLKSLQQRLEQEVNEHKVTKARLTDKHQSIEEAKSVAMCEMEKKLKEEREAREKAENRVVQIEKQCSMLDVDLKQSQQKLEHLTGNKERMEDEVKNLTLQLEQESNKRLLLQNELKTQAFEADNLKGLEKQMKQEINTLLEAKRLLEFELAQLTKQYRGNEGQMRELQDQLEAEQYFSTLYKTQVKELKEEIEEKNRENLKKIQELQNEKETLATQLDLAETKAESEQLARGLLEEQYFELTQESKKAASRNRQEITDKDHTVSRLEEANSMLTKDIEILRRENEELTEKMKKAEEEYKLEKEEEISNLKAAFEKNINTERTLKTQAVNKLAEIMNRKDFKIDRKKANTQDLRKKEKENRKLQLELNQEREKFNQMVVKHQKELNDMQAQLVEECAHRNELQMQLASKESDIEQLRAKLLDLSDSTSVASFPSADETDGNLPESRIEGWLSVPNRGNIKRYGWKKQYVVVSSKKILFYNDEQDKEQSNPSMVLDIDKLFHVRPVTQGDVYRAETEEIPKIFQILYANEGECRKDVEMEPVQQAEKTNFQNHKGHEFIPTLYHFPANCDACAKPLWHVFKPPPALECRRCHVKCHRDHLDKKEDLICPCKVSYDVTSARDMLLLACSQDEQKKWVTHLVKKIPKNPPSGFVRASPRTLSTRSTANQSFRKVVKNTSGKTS

Chain of Protein kinase C beta type (Homo sapiens) (P05771 2-671 limits assumed): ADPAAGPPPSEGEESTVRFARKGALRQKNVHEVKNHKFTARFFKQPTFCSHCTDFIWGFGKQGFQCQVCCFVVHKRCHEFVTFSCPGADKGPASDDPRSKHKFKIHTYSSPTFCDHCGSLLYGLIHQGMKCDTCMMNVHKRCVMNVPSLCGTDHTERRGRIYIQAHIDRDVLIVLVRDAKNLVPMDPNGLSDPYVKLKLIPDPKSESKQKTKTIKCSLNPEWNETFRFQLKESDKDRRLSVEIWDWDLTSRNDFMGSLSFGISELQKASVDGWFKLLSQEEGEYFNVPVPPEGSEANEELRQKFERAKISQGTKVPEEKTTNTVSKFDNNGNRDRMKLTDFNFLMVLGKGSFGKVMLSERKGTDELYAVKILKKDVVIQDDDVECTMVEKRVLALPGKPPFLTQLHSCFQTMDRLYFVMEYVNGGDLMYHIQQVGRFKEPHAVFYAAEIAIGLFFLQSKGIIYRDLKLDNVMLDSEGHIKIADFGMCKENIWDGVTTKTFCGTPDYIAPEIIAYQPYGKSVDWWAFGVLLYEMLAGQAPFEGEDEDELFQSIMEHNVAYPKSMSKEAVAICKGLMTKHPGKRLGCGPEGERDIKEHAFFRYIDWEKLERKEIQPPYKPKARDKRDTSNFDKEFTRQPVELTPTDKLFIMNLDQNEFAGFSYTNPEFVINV
Chain of Protein kinase C theta type (Homo sapiens) (Q04759 whole entry, looked up): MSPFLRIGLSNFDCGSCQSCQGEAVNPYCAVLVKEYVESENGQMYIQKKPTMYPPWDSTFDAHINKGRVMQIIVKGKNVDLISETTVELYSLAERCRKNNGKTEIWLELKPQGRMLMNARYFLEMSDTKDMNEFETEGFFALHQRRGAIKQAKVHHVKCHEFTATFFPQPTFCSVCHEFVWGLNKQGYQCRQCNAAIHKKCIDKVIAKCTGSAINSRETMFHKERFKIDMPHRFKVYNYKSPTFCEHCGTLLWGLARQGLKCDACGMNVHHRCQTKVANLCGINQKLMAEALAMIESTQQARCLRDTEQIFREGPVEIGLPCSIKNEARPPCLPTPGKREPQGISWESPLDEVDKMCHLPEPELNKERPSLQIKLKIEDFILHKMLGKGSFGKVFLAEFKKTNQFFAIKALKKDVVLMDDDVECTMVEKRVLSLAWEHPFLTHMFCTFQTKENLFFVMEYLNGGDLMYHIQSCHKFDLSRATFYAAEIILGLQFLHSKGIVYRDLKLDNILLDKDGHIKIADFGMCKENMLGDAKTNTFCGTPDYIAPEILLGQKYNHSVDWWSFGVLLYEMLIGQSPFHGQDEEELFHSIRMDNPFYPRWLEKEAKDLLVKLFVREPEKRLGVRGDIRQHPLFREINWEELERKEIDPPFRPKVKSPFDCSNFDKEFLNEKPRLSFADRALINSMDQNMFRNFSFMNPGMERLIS

Compound	inhibition [1] [%]	inhibition [2] [%]	inhibition [3] [%]	inhibition [4] [%]	inhibition [5] [%]	inhibition [6] [%]	inhibition [7] [%]	inhibition [8] [%]	inhibition [9] [%]	inhibition [10] [%]	inhibition [11] [%]	inhibition [12] [%]	inhibition [13] [%]	inhibition [14] [%]	inhibition [15] [%]	inhibition [16] [%]	inhibition [17] [%]	inhibition [18] [%]	inhibition [19] [%]	inhibition [20] [%]
CS(=O)(=O)CCNCc1cc(-c2cc3c(Nc4ccc(OCc5cccc(F)c5)c(Cl)c4)ncnc3s2)cs1	0.58	1.33	1.53	2.91	4.44	0.62	2	4.69	8.12	4.1	4.68	4.68	5.41	4.85	8.33	3.09	4.67	1.65	2.04	3.25
O=C(Nc1n[nH]c2cc(-c3ccccc3)ccc12)C1CC1	1.52	2.86	3.51	2.7	1.97	1.8	3.32	4.43	5.64	4.79	5.1	5.75	6.47	3.2	3.14	1.66	2.57	1.37	0.63	1.2
CCC(=O)Nc1ccc(C)c(-c2ccc(C(=O)NCC3CC3)cc2)c1	2.13	0.11	0.41	1.23	1.92	0.61	1.48	2.88	2.86	1.86	0.39	2.64	2.11	2.33	2.99	1.03	3.23	0.64	1.66	2.95
O=C1Nc2ccccc2/C1=C/Nc1ccc(-n2cncn2)cc1	2.93	2.78	2.15	2.93	4.7	1.94	4.54	5.12	7.88	6.14	6.07	4.94	6.5	3.06	5.48	2.51	14.4	2.56	7.18	1.71
